Results on 40 molecules are retold here after PubChem BioAssay (NCI).

About 79,000 compounds went through this panel and 15% of them were active in at least one assay; those are over-represented in the sample as a whole. Calls of active or inactive are those of the source. Cut-off read from the data, not from the text of the source: active = growth inhibition above about 70%; inactive = the rest.

The nature of the test: NCI Yeast Anticancer Drug Screen. Data for the bub3 strain (AID 167). To be noted: S. cerevisiae bub3 mutant strain, at 5.0 µM (retest, dose inferred, filed as 0.5), active compounds read high. The procedure, abridged: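 In this screen, a yeast mutant lacking normal mitotic checkpoint function is challenged with compound. Relative growth versus vehicle gives the inhibition value.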
As for `COC(OC)(c1ccccc1)C(Br)Br`, the growth inhibition is -25% (inactive). With `Cc1ccc(S(=O)(=O)OCCc2ccc(Cl)cc2)cc1`, the growth inhibition was 9% (inactive). For the molecule `O=C(CC(=O)c1ccncc1)c1ccccc1`, the growth inhibition is -1% (inactive).

As to `CCN1CCC(O)(/C=C/c2ccccc2)C(C(=O)/C=C/c2ccccc2)C1` (stereo not given), the growth inhibition was 8% (inactive). `O=C(O)c1cc(Br)ccc1OCc1ccc(Cl)cc1`: the growth inhibition was -8% (inactive). On to `Cc1ccc(C2COc3cc(O)c(O)cc3C2)cc1` (stereo not given), for which the growth inhibition was 32% (inactive).

As to `COC(=O)c1c2oc3c(C(=O)OC)cccc3nc-2cc(N)c1=O`, the growth inhibition was 49% (inactive). In the case of `CC(=O)NCCN(C)C`, the growth inhibition is -3% (inactive). In the case of `N=c1scc(-c2ccccc2)n1/N=C/c1cccnc1`, the growth inhibition is 5% (inactive).

As to `C(=C/c1ccccc1)/C=N/Nc1ccccc1`, the growth inhibition was -72% (inactive). For `OC(Cc1ccc(Br)cc1)CN1CCC(c2ccccc2)CC1` (stereo not given) the value was 83% (active); for `O=C1C(Cl)=C(Nc2ccc(S(=O)(=O)O)cc2)C(=O)c2ccccc21`, 74% (active); for `CC1(CO)CCCC2(C)C3=C(CCCC3)CCC12` (stereo not given), -67% (inactive).

For the molecule `Cc1cc2nc(CC(=O)c3ccc4ccccc4c3)c(=O)[nH]c2cc1C`, the growth inhibition is 13% (inactive). For the molecule `CN(CCO)CCn1cnc2c1c(=O)n(C)c(=O)n2C`, the growth inhibition was -4% (inactive). For `O=C1c2ccccc2CC(Br)c2ccccc21` (stereo not given) the value was -10% (inactive). Under `Cc1cccc2c(CBr)cc(=O)[nH]c12` stands 12% (inactive); under `CC(=O)CC1CCC(=O)/C=C/C(=O)OC(CC(C)=O)CCC(=O)/C=C/C(=O)O1` (stereo not given), 9% (inactive). Under `CCN(CC)CC(O)c1c(-c2ccccc2)c(-c2ccccc2)c2n1CCC2` (stereo not given) stands -3% (inactive). In the case of `CC1(C)CC[C@]2(C(=O)O)[C@H](O)C[C@]3(C)C(=CC[C@@H]4[C@@]5(C)CC[C@H](OC6OCC(O)C(O)C6OC6OCC(O)C(O)C6OC6OCC(O)C(O)C6O)C(C)(C)[C@@H]5CC[C@]43C)[C@@H]2C1` (stereo not given in full), the growth inhibition is 14% (inactive). As to `Cc1ccc(NC(=O)/C(CC(=O)c2sc(Nc3ccc(Cl)c(Cl)c3)nc2C)=N\Nc2ccc([N+](=O)[O-])cc2[N+](=O)[O-])c(C)c1`, the growth inhibition was -10% (inactive). On to `CC(=O)N=C1N(/C=C2\C(=O)Oc3ccccc3C2=O)C(=O)/C(=C/c2ccc(Cl)cc2Cl)N1C`, for which the growth inhibition is 23% (inactive). As to `COC1OC2COC(c3ccccc3)OC2C(NC(=S)SCc2ccccc2)C1O` (stereo not given), the growth inhibition was 0% (inactive). Take `O=C(CCN1CCCCC1)N1CCc2c([nH]c3ccccc23)C1c1cccnc1` (stereo not given): the growth inhibition is 4% (inactive).

As for `Cc1ccc(Sc2ccc(C)cc2[N+](=O)[O-])c([N+](=O)[O-])c1`, the growth inhibition is 56% (inactive). For `O=c1c2cc3ccccc3cc2c(=O)n2n1CC=CC2` the value was 2% (inactive); for `ClC(Cl)=C1C(=C(Cl)Cl)C(Cl)(Cl)C1(Cl)Cl`, 56% (inactive). In the case of `Cc1c(C(=O)N(CCO)CCO)[n+](=O)c2ccccc2n1[O-]`, the growth inhibition is 3% (inactive). Consider `CN(C)c1cc(N(C)C)c2cc(-c3ccccc3)sc2n1`, for which the growth inhibition was -5% (inactive). Consider `O=C(Nc1ccccc1O)/C(Cl)=C/Cl`, for which the growth inhibition was -63% (inactive). `Cc1ccccc1SCc1nc2ccccc2c(C)[n+]1[O-]`: the growth inhibition is -1% (inactive). Regarding `Oc1ccc2c(ccc3ccccc32)c1`, the growth inhibition was 4% (inactive).

`O=C1c2ccccc2C(=O)N1C(=NCc1ccccc1)c1ccccc1`: the growth inhibition was -3% (inactive). Turning to `Cc1cc(Cl)cc2c1OCN(C)C2`, the growth inhibition is -5% (inactive). For `CC(C)C(=O)/C=C/c1ccc(Cl)cc1Cl` the value was -32% (inactive). With `CC(C)C(=O)c1ccc([N+](=O)[O-])o1`, the growth inhibition was 1% (inactive). As for `CSc1c(S(C)=O)c2ccccc2n1C` (stereo not given), the growth inhibition is 3% (inactive). As for `O=C(CCCCN1CCN2c3ccccc3CCC2C1)c1ccccc1` (stereo not given), the growth inhibition is 1% (inactive). Regarding `COC(=O)c1ccc(C)cc1CC1Cc2cc(C)ccc2C1=O` (stereo not given), the growth inhibition was -34% (inactive). For `Cc1cc(Nc2ccc(N=Nc3ccc(O)c4ncccc34)cc2)nc(C)n1`, the growth inhibition is 5% (inactive).
